{
  "source": "paper PMC5700166",
  "data": [
    {"biological_target": "T1, GST-Dm-Relish (Drosophila melanogaster, UniProt Q94527 99-473)", "T1 sequence": "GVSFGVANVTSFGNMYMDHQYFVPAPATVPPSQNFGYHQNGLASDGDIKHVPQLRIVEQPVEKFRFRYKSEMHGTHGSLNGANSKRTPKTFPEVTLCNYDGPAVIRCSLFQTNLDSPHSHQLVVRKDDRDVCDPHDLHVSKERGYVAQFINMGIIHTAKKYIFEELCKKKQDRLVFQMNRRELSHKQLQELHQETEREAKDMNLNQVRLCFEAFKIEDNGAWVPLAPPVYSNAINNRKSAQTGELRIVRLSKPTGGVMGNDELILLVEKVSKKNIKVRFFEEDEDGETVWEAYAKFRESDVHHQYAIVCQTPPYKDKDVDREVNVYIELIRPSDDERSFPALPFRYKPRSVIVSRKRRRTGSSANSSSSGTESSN", "assay": "protein-binding microarray (PBM); PBM: ~300 nM protein, 6 mM HEPES pH 7.8, 80 mM KCl, 0.5 mM EDTA, 0.5 mM EGTA, 6% glycerol, 35 ng/ul poly-dIdC, 1% milk, 1 h, room temperature; Ap Aiptasia and Nv Nematostella (sea anemones) / Co Capsaspora / Aq Amphimedon (sponge) / Dm Drosophila / Hu human; RHD is the Rel homology domain; high values mean tight binding", "conditions": "dsDNA, one strand shown", "units": {"binding signal": "z-score"}, "values": [
      {"sequence": "CCGATTAACATCAGTAAAATCCATGATGTTAATCGGGTCTTGATTCGCTTGACGCTGCTG", "binding signal": 1.44},
      {"sequence": "CCGATTAACATCACGTAAATCCATGATGTTAATCGGGTCTTGATTCGCTTGACGCTGCTG", "binding signal": 1},
      {"sequence": "CCGATTAACATCACGAAAAATCCTGATGTTAATCGGGTCTTGATTCGCTTGACGCTGCTG", "binding signal": 1.48},
      {"sequence": "CCGATTAACATCACAGGAAATCCTGATGTTAATCGGGTCTTGATTCGCTTGACGCTGCTG", "binding signal": 1.25},
      {"sequence": "CCGATTAACATCAGTACATTCCATGATGTTAATCGGGTCTTGATTCGCTTGACGCTGCTG", "binding signal": 2.01},
      {"sequence": "CCGATTAACATCAGCGTGACTTTTGATGTTAATCGGGTCTTGATTCGCTTGACGCTGCTG", "binding signal": 1.47},
      {"sequence": "CCGATTAACATCAAATATTTTCCTGATGTTAATCGGGTCTTGATTCGCTTGACGCTGCTG", "binding signal": 1.09},
      {"sequence": "CCGATTAACATCACTGGAAATTCTGATGTTAATCGGGTCTTGATTCGCTTGACGCTGCTG", "binding signal": 1.59},
      {"sequence": "CCGATTAACATCAGAGTAATTCCTGATGTTAATCGGGTCTTGATTCGCTTGACGCTGCTG", "binding signal": 2.26},
      {"sequence": "CCGATTAACATCAGGAAAACACATGATGTTAATCGGGTCTTGATTCGCTTGACGCTGCTG", "binding signal": 2.56},
      {"sequence": "CCGATTAACATCAGGCGGTAAGGTGATGTTAATCGGGTCTTGATTCGCTTGACGCTGCTG", "binding signal": 1.01},
      {"sequence": "CCGATTAACATCACGTGATTTCCTGATGTTAATCGGGTCTTGATTCGCTTGACGCTGCTG", "binding signal": 4.11},
      {"sequence": "CCGATTAACATCAGGAAACTACATGATGTTAATCGGGTCTTGATTCGCTTGACGCTGCTG", "binding signal": 5.23},
      {"sequence": "CCGATTAACATCAAGTGAATTCCTGATGTTAATCGGGTCTTGATTCGCTTGACGCTGCTG", "binding signal": 3.49}
    ]}
  ]
}
